Mtb FBA inh: Mtb fructose-bisphosphate aldolase inhibition; inhibition, % at 1 µM; purified M. tuberculosis FBA, fluorescence read-out; AID 588726; P9WQA3; actives 2.3% (n = 360,000); in the data active = inhibition above about 27%;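 note: 0% = vehicle and 100% = reference inhibitor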
Mtb bLac sens: beta-lactam sensitization of Mtb H37Rv; actives 0.27% (n = 330,000); M. tuberculosis H37Rv growth with meropenem, percent inhibition; inhibition, % at 25 µM; call rule not given here;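 note: growth measured after seven days incubation then overnight dye step; 0% = bacteria only wells and 100% = bacteria with antibiotic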
GDH-TPI counter: GDH-TPI coupled enzyme inhibition counter-screen; AID 588335; actives 1.2% (n = 360,000); GDH-TPI coupled enzyme counterscreen, NADH absorbance; inhibition, % at 4.8 µM; in the data active = inhibition above about 30%;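 note: 0% = DMSO wells and 100% = wells lacking the enzyme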
Rv3671c protease: inhibitors of M. tuberculosis serine protease Rv3671c | P9WHR9 | inhibition, % at 5.96 µM | actives 0.048% (n = 320,000) | AID 2606; in the data active = inhibition above about 38%;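 note: extracellular domain of Rv3671c used as enzyme; 0% = enzyme with DMSO and 100% = no enzyme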
UGM FP inh: inhibitors of M. tuberculosis UDP-galactopyranose mutase. P9WIQ1. purified UGM, fluorescence polarization probe displacement. inhibition, % at 10 µM. actives 0.06% (n = 320,000); in the data active = inhibition above about 10%, passing the limit was not always enough
Target sequence (P9WIQ1 whole entry, looked up): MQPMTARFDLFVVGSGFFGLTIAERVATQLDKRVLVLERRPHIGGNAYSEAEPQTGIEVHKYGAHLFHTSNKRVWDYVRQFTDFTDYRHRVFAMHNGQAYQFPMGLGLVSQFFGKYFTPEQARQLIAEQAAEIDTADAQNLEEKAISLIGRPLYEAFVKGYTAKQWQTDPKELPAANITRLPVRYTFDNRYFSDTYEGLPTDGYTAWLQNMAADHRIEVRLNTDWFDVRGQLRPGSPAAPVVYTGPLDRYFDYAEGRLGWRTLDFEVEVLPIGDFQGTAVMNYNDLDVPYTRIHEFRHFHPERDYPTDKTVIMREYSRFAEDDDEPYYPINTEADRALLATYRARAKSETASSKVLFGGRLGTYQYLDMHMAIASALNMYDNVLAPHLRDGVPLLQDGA
RecA intein inh: blocks M. tuberculosis RecA intein splicing; actives 0.75% (n = 290,000); cell-free RecA intein splicing, fluorescence; inhibition, % (test concentration not listed); in the data active = inhibition above about 30%;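 note: 0% = vehicle wells and 100% = reference inhibitor control wells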
An asterisk follows results filed as active; ? = inconclusive; . = no result given; + = active, no number. The list is not random: actives were taken first. Their share in the collection is about 4%.

SMILES | Mtb FBA inh | Mtb bLac sens | GDH-TPI counter | Rv3671c protease | UGM FP inh | RecA intein inh
COc1ccc(/C(C)=N/N=C2/NC(=O)CC(C(=O)O)S2)cc1 (stereo not given) | 2.1 | 1.8 | 16.5 | -4.7 | 1.1 | -3.5
O=C(CCS(=O)(=O)c1ccccc1)Nc1cccc(-c2nc3ccccc3s2)c1 | 0.4 | 7.8 | -0.9 | -39.7 | -2.9 | 0.2
Cc1nn2cnnc2c(C)c1Cc1c(F)cccc1Cl | 140.6* | -0.4 | -3.0 | -2.4 | 2.9 | 1.4
N=C(N)c1ccc(N=Nc2c(O)ccc3c2[nH]c2ccccc23)cc1 | -7.1 | . | 0.5 | . | . | .
CC(=O)Nc1cccc(-c2nc3ccccc3s2)c1 | 6.4 | 4.7 | -0.6 | -4.3 | 0.9 | -0.1
COCc1ccc(C(=O)N2CCCC(Nc3ccc(F)c(F)c3)C2)s1 (stereo not given) | 1.0 | ? | 4.9 | 12.5 | -1.9 | -1.9
COC(=O)c1ccc(-c2cc(C(=O)O)c3cc4c(cc3n2)OCCO4)cc1 | + | 77.0 | 21.0 | 5.3 | -2.7 | 2.2
O=C(Nc1ccc2nc(-c3ccccc3)oc2c1)c1ccco1 | 2.8 | -4.5 | 54.5* | -23.6 | 3.6 | -2.1
Cc1c(/C=N/NC(=O)COc2ccccc2[N+](=O)[O-])c2ccccc2n1C | -4.1 | 1.4 | 34.2* | -2.2 | 0.4 | -0.8
Cc1cc(C)c(NC(=O)CS(=O)CC(=O)Nc2ccc(-n3cnnn3)c(C)c2)c(C)c1 (stereo not given) | -0.3 | -5.3 | 3.0 | 4.3 | -0.8 | 5.5
CC(=O)Oc1cc(OC(C)=O)c2c(C)cc(=O)oc2c1 | + | -4.0 | 10.1 | -1.4 | 0.4 | -34.0
CCCc1[nH]nc2c1C(c1ccc(OC(=O)N3CCOCC3)cc1)C(C#N)=C(N)O2 (stereo not given) | 0.7 | 3.3 | -6.4 | 4.1 | 1.0 | 47.8*
Cc1n[nH]c(C)c1NC(=O)c1cc([N+](=O)[O-])ccc1Cl | 142.2* | -2.3 | 5.2 | -2.4 | 0.4 | -1.1
C=CCOc1cccc(C(=O)N2CCCC(Nc3ccc4c(c3)OCCO4)C2)c1 (stereo not given) | -2.0 | -13.1 | -4.9 | -4.2 | 1.2 | 0.4
COc1ccc(-c2cc(C(F)(F)F)n3nc(C(=O)N4CCCC4)cc3n2)cc1 | -0.2 | -3.4 | 3.4 | 0.6 | 1.3 | -2.0
COc1ccc(S(=O)(=O)N2CCCOC2CNC(=O)C(=O)NCCc2ccco2)cc1C (stereo not given) | -0.3 | -5.8 | 6.3 | -8.8 | 1.1 | 0.9
Oc1ccc(/C=N/Nc2ncnc3nc[nH]c23)cc1 | -0.7 | -1.7 | 74.0* | 8.8 | -0.6 | -4.8
CNc1ncc(C(=O)c2ccc(-c3ccccc3)cc2)s1 | -1.1 | 4.0 | 21.0 | -9.9 | 0.0 | -1.8
Cc1cc(=O)oc2cc(NC(=O)c3ccc(OC(F)F)cc3)ccc12 | 8.7 | 1.5 | 2.3 | -1.0 | 0.9 | -1.1
CCOc1ccc(/C=N/N(C)c2ccccc2)cc1OC | -0.5 | 92.1 | 32.8* | 4.7 | -0.4 | -0.4
COc1ccc(-c2nc3ccc(C)cn3c2Cc2ccccc2)cc1OC | 89.9* | . | . | . | . | .
CSc1ncnc2c1ncn2CCCN1CCN(C(=O)C2CC2)CC1 | 3.5 | . | 2.4 | . | . | .
CC[C@@]12C(=O)N(c3cccc(Cl)c3)C(=O)N1[C@H](c1ccc(Br)cc1)[C@@H]1C(=O)N(C(C)(C)C)C(=O)[C@@H]12 | -0.2 | 4.0 | -6.0 | 0.8 | 1.8 | -2.2
CC12CCC(=O)N1C(C(=O)NNC(=O)c1ccccc1)CS2 (stereo not given) | -0.4 | -6.5 | 8.1 | -4.3 | -3.1 | -1.2
COc1ccc(C=NNc2nc3c([nH]2)c(=O)n(C)c(=O)n3C)cc1 | -1.4 | . | 34.4* | . | . | .
SMILES | Mtb FBA inh | Mtb bLac sens | GDH-TPI counter | Rv3671c protease | UGM FP inh | RecA intein inh
CCCC1(c2ccccc2)NC(=O)N(CC(=O)Nc2ccccc2C(F)(F)F)C1=O (stereo not given) | 1.4 | -1.7 | -5.2 | 1.0 | 1.1 | -0.1
NC(=O)CCC(NC(=O)OCc1ccccc1)C(=O)OCC(=O)c1ccccc1 (stereo not given) | -0.1 | . | 2.6 | . | . | .
CCn1c(C)cs/c1=N\S(=O)(=O)c1ccccc1 | 0.4 | -4.5 | -1.7 | -4.9 | 0.5 | -17.4
NS(=O)(=O)c1ccc(N2N=C(c3ccccc3)CC2c2ccc(F)cc2)cc1 (stereo not given) | + | 12.7 | 9.4 | 7.2 | -2.3 | -27.0
Cc1cccn2c(=O)c3cc(C(=O)NCC4CCCO4)c(=N)n(C4CCCCC4)c3nc12 (stereo not given) | + | 7.0 | 6.7 | -7.3 | 4.9 | .
Cc1nc(N2CCN(C(=O)c3ccc(Cl)cc3)CC2)c(C#N)c2c1COC(C)(C)C2 | 38.1* | 9.5 | 13.0 | -2.6 | -2.2 | 2.5
O=C(CSc1nnnn1-c1ccccc1)CSc1nnnn1-c1ccccc1 | -1.6 | 7.6 | 11.7 | -7.8 | -0.3 | -2.5

Source: PubChem
